{
  "source": "the supplement of paper PMC7724964",
  "data": [
    {"molecular_target": "T1, ZGPAT 120-268 zf-CCCH+TUDOR (domain begin residue: 120, domain end residue: 268), Q8N5A5", "T1 chain": "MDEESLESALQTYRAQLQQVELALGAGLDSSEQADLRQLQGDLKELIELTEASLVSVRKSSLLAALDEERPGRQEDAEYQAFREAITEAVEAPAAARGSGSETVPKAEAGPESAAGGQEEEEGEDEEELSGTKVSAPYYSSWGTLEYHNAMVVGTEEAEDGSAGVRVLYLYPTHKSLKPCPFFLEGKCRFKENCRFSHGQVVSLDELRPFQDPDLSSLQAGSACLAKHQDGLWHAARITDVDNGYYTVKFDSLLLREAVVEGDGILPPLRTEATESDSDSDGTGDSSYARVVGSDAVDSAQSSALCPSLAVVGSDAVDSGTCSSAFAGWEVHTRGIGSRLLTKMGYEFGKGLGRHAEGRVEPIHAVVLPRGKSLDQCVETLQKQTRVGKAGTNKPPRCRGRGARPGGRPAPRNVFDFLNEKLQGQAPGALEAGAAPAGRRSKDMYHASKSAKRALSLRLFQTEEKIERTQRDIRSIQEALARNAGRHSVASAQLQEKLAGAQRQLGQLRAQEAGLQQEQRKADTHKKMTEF", "experiment": "phage ELISA signal ratio (GST-PRM binding over GST background); higher = stronger binding of peptide-phage to the PRM", "in_short": "(§1)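 Approximately 48 individual clones from selection rounds 4 and 5 were tested by phage ELISA, and those scoring positive were sequenced. They came from five rounds of selecting an M13 phage library of randomized, cysteine-free, glycine-flanked hexadecapeptides on the gene-8 major coat protein against human peptide recognition domains fused to the C-terminus of glutathione S-transferase (GST) in 96-well plates. Each figure in the table is the ELISA signal on the GST-domain fusion relative to the signal on GST alone.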", "values": [
      {"binder": "SQAMDLNAGWPWDIVM", "phage ELISA signal ratio": 8.17},
      {"binder": "DYMSQLWDHMSVDIYP", "phage ELISA signal ratio": 5.82},
      {"binder": "EPHMLYDMWREWVTAD", "phage ELISA signal ratio": 3.14},
      {"binder": "DYMSTLFDSIPTHVST", "phage ELISA signal ratio": 8.28}
    ]},
    {"molecular_target": "T2, YWHAZ 1-245 14-3-3 (domain begin residue: 1, domain end residue: 245), P63104", "T2 chain": "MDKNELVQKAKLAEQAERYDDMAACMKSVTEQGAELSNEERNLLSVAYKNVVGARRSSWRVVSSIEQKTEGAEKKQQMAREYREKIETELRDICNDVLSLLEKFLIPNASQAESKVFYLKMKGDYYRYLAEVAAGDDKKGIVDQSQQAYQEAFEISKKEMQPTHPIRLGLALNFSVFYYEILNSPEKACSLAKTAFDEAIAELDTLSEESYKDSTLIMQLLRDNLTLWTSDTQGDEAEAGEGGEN", "experiment": "phage ELISA signal ratio (GST-PRM binding over GST background); higher = stronger binding of peptide-phage to the PRM", "in_short": "as §1", "values": [
      {"binder": "MPEYWVDWHMEYVQEM", "phage ELISA signal ratio": 28.1},
      {"binder": "QNIEFVWWHKEWLENQ", "phage ELISA signal ratio": 6.38},
      {"binder": "EHPHYWTPWHVDYMLR", "phage ELISA signal ratio": 4.41},
      {"binder": "VKSYYTTWHVQWLMDW", "phage ELISA signal ratio": 6.31}
    ]},
    {"molecular_target": "T3, WDR74 1-387 WD40 (domain begin residue: 1, domain end residue: 387), Q6RFH5", "T3 chain": "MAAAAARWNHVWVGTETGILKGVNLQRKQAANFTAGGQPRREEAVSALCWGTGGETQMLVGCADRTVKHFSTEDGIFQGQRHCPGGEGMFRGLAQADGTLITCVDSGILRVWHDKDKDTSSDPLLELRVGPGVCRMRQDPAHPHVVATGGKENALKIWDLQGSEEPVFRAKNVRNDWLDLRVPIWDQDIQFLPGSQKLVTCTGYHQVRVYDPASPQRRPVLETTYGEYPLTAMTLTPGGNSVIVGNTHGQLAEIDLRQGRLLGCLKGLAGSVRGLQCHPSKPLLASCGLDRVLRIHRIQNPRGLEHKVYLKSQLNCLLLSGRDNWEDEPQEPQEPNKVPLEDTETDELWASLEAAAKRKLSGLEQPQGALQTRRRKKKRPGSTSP", "experiment": "phage ELISA signal ratio (GST-PRM binding over GST background); higher = stronger binding of peptide-phage to the PRM", "in_short": "as §1", "values": [
      {"binder": "WEAIWDDMLTVQMPMA", "phage ELISA signal ratio": 5},
      {"binder": "DFMSDMFLQQLDTVGL", "phage ELISA signal ratio": 7.8},
      {"binder": "FDSYWEAAFDQLQMAE", "phage ELISA signal ratio": 7.17},
      {"binder": "DWFSSIIEAERQPVAD", "phage ELISA signal ratio": 5.4},
      {"binder": "PALSDVWDSIPLEFAW", "phage ELISA signal ratio": 6.43},
      {"binder": "DMWSQWEEWNAVMPWE", "phage ELISA signal ratio": 9.73}
    ]},
    {"molecular_target": "T4, YWHAE 1-255 14-3-3 (domain begin residue: 1, domain end residue: 255), P62258", "T4 chain": "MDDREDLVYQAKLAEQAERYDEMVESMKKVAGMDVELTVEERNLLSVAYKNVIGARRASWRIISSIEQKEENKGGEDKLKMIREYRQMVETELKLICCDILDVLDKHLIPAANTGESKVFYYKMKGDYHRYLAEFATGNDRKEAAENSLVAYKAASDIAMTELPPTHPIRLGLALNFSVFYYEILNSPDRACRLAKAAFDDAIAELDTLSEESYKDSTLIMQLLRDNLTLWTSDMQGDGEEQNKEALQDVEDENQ", "experiment": "phage ELISA signal ratio (GST-PRM binding over GST background); higher = stronger binding of peptide-phage to the PRM", "in_short": "as §1", "values": [
      {"binder": "YMQNLDTQWMLWLQGP", "phage ELISA signal ratio": 9.78},
      {"binder": "EWSVWDHVPRDWQTVG", "phage ELISA signal ratio": 17.7}
    ]},
    {"molecular_target": "T5, YWHAB 1-246 14-3-3 (domain begin residue: 1, domain end residue: 246), P31946", "T5 chain": "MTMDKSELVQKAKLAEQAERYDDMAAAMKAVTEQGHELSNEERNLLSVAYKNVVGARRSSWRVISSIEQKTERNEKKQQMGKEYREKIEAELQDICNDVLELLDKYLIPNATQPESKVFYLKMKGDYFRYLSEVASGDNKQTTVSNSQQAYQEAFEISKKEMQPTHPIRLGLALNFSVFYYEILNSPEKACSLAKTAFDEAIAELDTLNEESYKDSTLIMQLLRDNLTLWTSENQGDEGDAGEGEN", "experiment": "phage ELISA signal ratio (GST-PRM binding over GST background); higher = stronger binding of peptide-phage to the PRM", "in_short": "as §1", "values": [
      {"binder": "HKMEPWYTDWHADFLM", "phage ELISA signal ratio": 9.61},
      {"binder": "VWPMPQTWAEWQDLLA", "phage ELISA signal ratio": 17.7},
      {"binder": "RPAWMDSATWLMIQEW", "phage ELISA signal ratio": 22},
      {"binder": "QNIEFVWWHKEWLENQ", "phage ELISA signal ratio": 15.1},
      {"binder": "VVFSDYWVDWHVEYMG", "phage ELISA signal ratio": 11.9},
      {"binder": "HPPWWEPWHVEFLLQD", "phage ELISA signal ratio": 22.7}
    ]},
    {"molecular_target": "T6, YWHAG 1-247 14-3-3 (domain begin residue: 1, domain end residue: 247), P61981", "T6 chain": "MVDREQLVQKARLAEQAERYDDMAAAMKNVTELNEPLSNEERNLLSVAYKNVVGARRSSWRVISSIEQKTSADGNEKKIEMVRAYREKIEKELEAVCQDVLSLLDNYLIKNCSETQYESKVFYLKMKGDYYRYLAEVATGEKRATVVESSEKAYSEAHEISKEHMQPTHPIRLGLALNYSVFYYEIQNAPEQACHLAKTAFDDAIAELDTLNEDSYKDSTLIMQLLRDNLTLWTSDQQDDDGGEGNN", "experiment": "phage ELISA signal ratio (GST-PRM binding over GST background); higher = stronger binding of peptide-phage to the PRM", "in_short": "as §1", "values": [
      {"binder": "PQSLQEAMVVWQTWSG", "phage ELISA signal ratio": 21.6},
      {"binder": "PSPQPWWTDWHAEWVN", "phage ELISA signal ratio": 16.1},
      {"binder": "HQQGDDWVIAEIPPFR", "phage ELISA signal ratio": 19.8}
    ]},
    {"molecular_target": "T7, YWHAH 2-246 14-3-3 (domain begin residue: 2, domain end residue: 246), Q04917", "T7 chain": "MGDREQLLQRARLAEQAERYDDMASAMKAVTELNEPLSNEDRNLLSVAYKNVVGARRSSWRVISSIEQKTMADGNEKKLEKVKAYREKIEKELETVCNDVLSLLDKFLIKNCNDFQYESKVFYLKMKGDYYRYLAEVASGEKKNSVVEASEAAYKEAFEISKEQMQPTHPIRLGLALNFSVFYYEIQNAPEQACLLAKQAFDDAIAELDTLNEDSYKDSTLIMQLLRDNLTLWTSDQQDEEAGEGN", "experiment": "phage ELISA signal ratio (GST-PRM binding over GST background); higher = stronger binding of peptide-phage to the PRM", "in_short": "as §1", "values": [
      {"binder": "GLHQLDWLDLADIYPK", "phage ELISA signal ratio": 18.7},
      {"binder": "MDWLDLAGQESLFPLW", "phage ELISA signal ratio": 17.1},
      {"binder": "VEYLDLANFDPMAGKW", "phage ELISA signal ratio": 26.2},
      {"binder": "GDVSNLSEAMELWRSW", "phage ELISA signal ratio": 17.6},
      {"binder": "SLEWLDLAQWTDPHQR", "phage ELISA signal ratio": 19.8},
      {"binder": "LEWLDLAQWHGGENSR", "phage ELISA signal ratio": 21}
    ]}
  ]
}
